Data taken from PubChem BioAssay.
Active and inactive are the calls of the source.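 The calls were made as follows, unless noted: active = compounds that lower survival of HCT116 colon cancer cells in the luminescence readout, no numeric limit stated; inactive = the rest.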

Tests used:
[1] = Wnt pathway potentiators raising nuclear beta-catenin – imaging, WNT3A-conditioned medium, mouse C2C12, NPC library, primary screen (AID 1117326; in the data active = nuclear beta-catenin stimulation mostly above about 4.2%, no sharp cut-off; inactive = mostly below about 10%; also: reference of the scale not given here); settings: stronger effect = higher value
[2] = stimulators of insulin release from INS-1E, primary screen, cell-based, 5 mM glucose, NPC library (AID 1117329;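 active = compound raises insulin release from rat beta cells at 5 mM glucose, no numeric limit stated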; also: reference of the scale not given here); settings: rat INS-1E insulin secretion, at 10 µM, stronger effect = higher value
[3] = growth inhibition of GSK3B-pretreated HCT116 cells – cell-based, CellTiter-Glo, 0.2 to 20 µM (AID 1117336;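 active = compounds lowering colon cancer cell viability after pretreatment blocking the GSK3B kinase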); settings: HCT116 viability after GSK3B inhibitor, at 20 µM, stronger effect = higher value
[4] = inhibition of endothelial tube formation, primary screen, imaging, VEGF stimulated, CD31 staining, tube area, NPC library (AID 1117340;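 active = compound that reduces growth-factor-driven endothelial tube area in a mixed cell culture, no cutoff stated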); settings: VEGF-stimulated ADSC/ECFC co-culture, at 10 µM, stronger effect = higher value
[5] = GLP1 release stimulators, primary, NCI-H716, NPC library (AID 1117341;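 active = compound raises GLP1 secretion from the human gut endocrine cells, with no numeric limit stated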; also: reference of the scale not given here); settings: NCI-H716 cells, at 10 µM, stronger effect = higher value
[6] = HCT116 colon cancer cell growth inhibition, primary screen, CellTiter-Glo luminescence, NPC library (AID 1117342); settings: at 20 µM (top of the series)
[7] = reduced SW480 viability measured with CellTiter-Glo, NPC library, primary (AID 1117343;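 active = compounds that lower viability of the colon cancer cells in the luminescence readout, with no numeric limit stated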); settings: CellTiter-Glo luminescence; at 20 µM (top of the series)
[8] = NPC library primary testing for decreased DLD-1 cell viability via CellTiter-Glo (AID 1117346;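 active = compounds that lower survival of DLD-1 colon cancer cells in the luminescence readout, no cutoff given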); settings: DLD-1 viability, CellTiter-Glo luminescence; at 20 µM (top of the series)

N=C(N)c1ccc(OCCCOc2ccc(C(=N)N)cc2)cc1
-0.9%: nuclear beta-catenin stimulation ([1]; stimulation, at 2 µM)
inactive: nuclear beta-catenin stimulation ([1]; at 10 µM) -2.3% | insulin secretion stimulation [2] 2.7% | viability decrease [3] -29.9% | tube area decrease [4] -17.1% | GLP1 secretion stimulation [5] -1.7% | inhibition of viability [6] 7.1% | viability decrease (inhibition) [7] 9.5% | viability decrease (inhibition) [8] -2.6%

CC(=O)N1C[C@H](O)C[C@H]1C(=O)O
inactive: nuclear beta-catenin stimulation ([1]; at 10 µM) 0.5% | insulin secretion stimulation [2] -0.3% | viability decrease [3] -2.7% | tube area decrease [4] -1.7% | GLP1 secretion stimulation [5] -0.9% | inhibition of viability [6] 7.13% | viability decrease (inhibition) [7] 8.1% | viability decrease (inhibition) [8] 4%
-0.3%: nuclear beta-catenin stimulation ([1]; stimulation, at 2 µM)

CC(=O)OCC(=O)Nc1cc(C#N)cc(NC(=O)COC(C)=O)c1Cl
inactive: nuclear beta-catenin stimulation ([1]; at 10 µM) -0.4% | insulin secretion stimulation [2] 4% | viability decrease [3] -0.6% | tube area decrease [4] -12.8% | GLP1 secretion stimulation [5] 3.3% | inhibition of viability [6] 0.9% | viability decrease (inhibition) [7] -20.3% | viability decrease (inhibition) [8] 1.6%
-1.4%: nuclear beta-catenin stimulation ([1]; stimulation, at 2 µM)

Cc1ccccc1C(=O)Nc1ccc(C(=O)N2CCCC(N(C)C)c3ccccc32)cc1 (centres undefined)
30%: nuclear beta-catenin stimulation ([1]; stimulation, at 2 µM)
active: nuclear beta-catenin stimulation ([1]; at 10 µM) 58.3% | tube area decrease [4] 59.2% | inhibition of viability [6] 80.2% | viability decrease (inhibition) [7] 80.2% | viability decrease (inhibition) [8] 59%
inactive: insulin secretion stimulation [2] 2.4% | viability decrease [3] 18.9% | GLP1 secretion stimulation [5] 2.1%

CCCCC(CC)COC(=O)/C=C/c1ccc(OC)cc1 (centres undefined)
inactive: nuclear beta-catenin stimulation ([1]; at 10 µM) -1.6% | insulin secretion stimulation [2] 2.6% | viability decrease [3] 5.9% | tube area decrease [4] 3.3% | GLP1 secretion stimulation [5] 0.8% | inhibition of viability [6] 15.9% | viability decrease (inhibition) [7] -7.2% | viability decrease (inhibition) [8] 3.7%
-0.8%: nuclear beta-catenin stimulation ([1]; stimulation, at 2 µM)

CO[C@@H]1[C@@H](O[C@@H]2O[C@H](C)[C@@H](O[C@H]3C[C@@](C)(O)[C@@H](O)[C@H](C)O3)[C@H](N(C)C)[C@H]2O)[C@@H](CC=O)C[C@@H](C)[C@@H](O[C@@H]2CC[C@H](N(C)C)[C@@H](C)O2)/C=C/C=C/C[C@@H](C)OC(=O)C[C@H]1OC(C)=O
active: viability decrease (inhibition) [7] 59.8%
inactive: nuclear beta-catenin stimulation ([1]; at 10 µM) -0.1% | insulin secretion stimulation [2] 3.3% | viability decrease [3] 0.2% | tube area decrease [4] 3% | GLP1 secretion stimulation [5] 9.9% | inhibition of viability [6] 23.2% | viability decrease (inhibition) [8] 18.7%
-1.2%: nuclear beta-catenin stimulation ([1]; stimulation, at 2 µM)

O=C(c1ccccc1)C(O)c1ccccc1 (centres undefined)
inactive: nuclear beta-catenin stimulation ([1]; at 10 µM) 0.5% | insulin secretion stimulation [2] -1.6% | viability decrease [3] -1.05% | tube area decrease [4] -9.2% | GLP1 secretion stimulation [5] -0.3% | inhibition of viability [6] 2.8% | viability decrease (inhibition) [7] 9.2% | viability decrease (inhibition) [8] 6.95%
0.8%: nuclear beta-catenin stimulation ([1]; stimulation, at 2 µM)

COC(=O)CCC[N+](C)(C)C
inactive: nuclear beta-catenin stimulation ([1]; at 10 µM) -0.8% | insulin secretion stimulation [2] -6.3% | viability decrease [3] -4.8% | tube area decrease [4] 6.6% | GLP1 secretion stimulation [5] -14% | inhibition of viability [6] 4.6% | viability decrease (inhibition) [8] -12.1%
0.6%: nuclear beta-catenin stimulation ([1]; stimulation, at 2 µM)
active: viability decrease (inhibition) [7] 2.9%

CCCc1ccc(C(=O)O)cc1
2.4%: nuclear beta-catenin stimulation ([1]; stimulation, at 2 µM)
inactive: nuclear beta-catenin stimulation ([1]; at 10 µM) -2% | insulin secretion stimulation [2] 0.6% | viability decrease [3] -19.9% | tube area decrease [4] 0.8% | GLP1 secretion stimulation [5] 1.1% | inhibition of viability [6] 7.9% | viability decrease (inhibition) [7] 12.9% | viability decrease (inhibition) [8] 11.8%

CC1(C)CO[C@@H](CC(=O)O)CN1
inactive: nuclear beta-catenin stimulation ([1]; at 10 µM) -0.7% | insulin secretion stimulation [2] 0.5% | viability decrease [3] -0.8% | tube area decrease [4] -11.6% | GLP1 secretion stimulation [5] -0.1% | inhibition of viability [6] 7.17% | viability decrease (inhibition) [7] -7% | viability decrease (inhibition) [8] -1%
0.1%: nuclear beta-catenin stimulation ([1]; stimulation, at 2 µM)

C[C@]12C=CC(=O)C=C1[C@@H](F)C[C@@H]1[C@@H]2[C@@H](O)C[C@@]2(C)[C@H]1CC[C@]2(O)C(=O)CO
-0.6%: nuclear beta-catenin stimulation ([1]; stimulation, at 2 µM)
inactive: nuclear beta-catenin stimulation ([1]; at 10 µM) -1.5% | insulin secretion stimulation [2] 0.8% | viability decrease [3] -14.4% | tube area decrease [4] 11.3% | GLP1 secretion stimulation [5] -2.3% | inhibition of viability [6] 5% | viability decrease (inhibition) [7] 19.5% | viability decrease (inhibition) [8] -6.1%

COc1cc2[nH]c(=O)[nH]c(=O)c2cc1OC
inactive: nuclear beta-catenin stimulation ([1]; at 10 µM) 0.1% | insulin secretion stimulation [2] -1.8% | viability decrease [3] 6.35% | tube area decrease [4] -8.3% | GLP1 secretion stimulation [5] 3.1% | inhibition of viability [6] -1.4% | viability decrease (inhibition) [7] 47.6% | viability decrease (inhibition) [8] 0.05%
1.1%: nuclear beta-catenin stimulation ([1]; stimulation, at 2 µM)

CCO[C@@H]1O[C@H](C(COCc2ccccc2)OCc2ccccc2)[C@H](OCc2ccccc2)[C@H]1O (some centres undefined)
active: inhibition of viability [6] 81.6% | viability decrease (inhibition) [7] 63.5% | viability decrease (inhibition) [8] 44.6%
inactive: nuclear beta-catenin stimulation ([1]; at 10 µM) -1.3% | insulin secretion stimulation [2] 2.2% | viability decrease [3] 15.1% | tube area decrease [4] 28.6% | GLP1 secretion stimulation [5] 6.9%
-1.2%: nuclear beta-catenin stimulation ([1]; stimulation, at 2 µM)

NS(=O)(=O)c1ccc(Cl)c(S(N)(=O)=O)c1
inactive: nuclear beta-catenin stimulation ([1]; at 10 µM) -2.3% | insulin secretion stimulation [2] -1.3% | viability decrease [3] -4.9% | tube area decrease [4] 12.2% | GLP1 secretion stimulation [5] -0.9% | inhibition of viability [6] -6% | viability decrease (inhibition) [7] -5.6% | viability decrease (inhibition) [8] -7.1%
-1%: nuclear beta-catenin stimulation ([1]; stimulation, at 2 µM)

N[C@H](C(=O)O)[C@@H](O)c1ccc(O)c(O)c1
inactive: nuclear beta-catenin stimulation ([1]; at 10 µM) 0.1% | insulin secretion stimulation [2] 11.2% | viability decrease [3] 31.7% | tube area decrease [4] 1.4% | GLP1 secretion stimulation [5] -4.8% | inhibition of viability [6] 6.7% | viability decrease (inhibition) [7] 21.5% | viability decrease (inhibition) [8] 2.8%
0%: nuclear beta-catenin stimulation ([1]; stimulation, at 2 µM)

CCCCCCCCCCCCOCCOCCOCCOCCOCCOCCOCCOCCOCCO
active: viability decrease [3] 78.1% | tube area decrease [4] 47.8% | GLP1 secretion stimulation [5] 33.5% | inhibition of viability [6] 96.8% | viability decrease (inhibition) [7] 124% | viability decrease (inhibition) [8] 104%
1.9%: nuclear beta-catenin stimulation ([1]; stimulation, at 2 µM)
inactive: nuclear beta-catenin stimulation ([1]; at 10 µM) 3.9% | insulin secretion stimulation [2] 0.8%
